Pf growth 48h – inhibits P. falciparum growth in the first generation, 48 h. P. falciparum luciferase growth in erythrocytes, 48 h. Potency, µM (highest dose often 28.7 µM), for the others: at the top dose activity change, negative = inhibition, usual class: inhibitors. 310,000 tested, 5.9% active; note: potency is the fitted concentration of half-maximal effect; % is set by controls: 0 for no effect and ±100 for the full control effect
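Firefly luciferase activity from engineered P. falciparum reports growth; inhibitors lower the luminescent signal. Cultures contained 2% hematocrit erythrocytes at 0.1% final parasitemia.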
Shiga inhibitor – inhibitors of Shiga toxin in Vero cells; 290,000 tested, 9.2% active; inhibition, % at 38.7 µM; Vero cells, Shiga toxin protein synthesis inhibition reporter; AID 2315; in the data active = inhibition mostly above about 28%, no sharp cut-off; inactive = mostly below about 43%; note: 0% is about no effect
Pf growth 96h – inhibits malaria parasite growth, 96 h | P. falciparum luciferase reporter growth, 96 h | Potency, µM (highest dose often 28.7 µM), without a hit: at the top dose activity change, negative = inhibition, hits mostly inhibitors | 320,000 tested, 6.9% active | AID 504834; note: potency is the fitted concentration of half-maximal effect; % is set by controls: 0 for no effect and ±100 for the full control effect
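Two-generation exposure (96 h) targets delayed-death phenotype. Reporter parasites carrying integrated firefly luciferase, in red cells at 2% hematocrit and 0.05% parasitemia final, kept at 37 C, 5% CO2; luminescence loss indicates inhibition.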
CHX counter – counter-screen for Shiga toxin inhibitors: cycloheximide protein synthesis inhibition; cell reporter, cycloheximide protein synthesis inhibition counterscreen; max response, %; 300,000 tested, 12% active; in the data active = max response mostly above about 13%, no sharp cut-off; inactive = mostly below about 14%; note: read at 38.3 µM for the half of the compounds with a filed dose; 0% is about no effect
The depositor's hits bear a star; ? = inconclusive; · = no result shown; + = active, no number; ! = not confirmed by another sample; [ ] = dose if it differs, or a comment. This is a sample that favours compounds with a hit; in the whole collection about 21% have one here. Unless noted, calls come from the whole dose curve; as a rule, active = well fitted inhibition curve with a large enough effect; inconclusive = small, poorly fitted or top-dose-only effect, or another doubt; inactive = no such curve, though single readings can be large or run the other way.

SMILES | Pf growth 48h | Shiga inhibitor | Pf growth 96h | CHX counter
CC(C)(C)[C@H]1C=C(C(=O)NCc2nc3ccccc3[nH]2)O[C@@H](OCCCCO)C1 | ? | -11.5 | 10.4µM* | -2.9
CCOC(=O)c1ccc(NC(=O)N2CCc3ccccc3C2)cc1 | ? | 18.6 | 5.2% | 30.3*
O=[N+]([O-])C(/C=C(\Cl)[N+](=O)[O-])=C(N1CCCCC1)N1CCCCC1 | ? | 35.2 | 1.17µM* | 9.6
COc1ccc(-c2nnc(CSc3nnc(-c4ccncc4)n3C3CCCCC3)o2)cc1OC | ? | -12.9 | 9.28µM* | 5.4
COc1cc2[nH]c(=S)n(NC(=O)CC(C)C)c(=O)c2cc1OC | 1.4% | -4.0 | 10.4µM* | -2.7
CCC(CC)C(=O)Nc1cc([N+](=O)[O-])ccc1Cl | -1.0% | -7.0 | 7.38µM* | -1.0
Cc1nnc(SCC(=O)NCc2cccs2)n1-c1ccccc1 | -2.7% | 16.8 | · | -0.8
CN1C(=O)NC(c2ccccc2[N+](=O)[O-])C2=C1CCCC2=O (stereo not drawn) | -2.4%[0.00184 µM] | -5.1 | 9.28µM* | -4.2
CCOC(=O)c1cnc2c(c(C)nn2CC)c1NCCN1CCOCC1 | -24.8% | 1.8 | 11.7µM* | -1.6
CCOc1ccc(NC(=O)c2ccccc2NC(=O)CN(C)CC(=O)Nc2ccc(C)cc2)cc1 | 10.4µM* | -8.6 | ? | -3.2
Cc1cccc(OCCn2nnc3ccccc32)c1C | 54.6% | · | ? | 42.4*
CN(C)C(=O)n1nnnc1Cc1ccc(-c2ccccc2)cc1 | · | -2.4 | · | 14.1
CC(=O)c1cccc(Oc2cc(NN3CCCCC3)c([N+](=O)[O-])cc2[N+](=O)[O-])c1 | -9.2% | -7.7 | 11.7µM* | 1.4
CCOC(=O)NC(NC(=O)OCC)C(=O)c1ccc(F)cc1 | 42.1% | 25.1 | 229.2% | 16.7
O=C(CSc1nc2ncc(Cl)cc2[nH]1)N(Cc1ccccc1)C1CCS(=O)(=O)C1 (stereo not drawn) | 1.7% | -9.7 | 13.5% | 8.4
COc1cc2c(C#N)c(N3CCc4ccccc4C3)nc(N)c2c(N)n1 | 8.28µM* | 19.5 | ? | 13.5
COC(=O)c1ccc(OCC(O)CN2CCN(C(=O)c3ccco3)CC2)c(OC)c1 (stereo not drawn) | -3.9% | 5.8 | 12.6% | -5.8
CCOc1ccc(CN(C)C(=O)[C@H](Cc2ccccc2)NC(=O)OCc2ccccc2)cc1OC | ? | -5.8 | ? | -6.7
CCN(CC)CCSc1nnc2c3cc(C)ccc3n(Cc3ccccc3)c2n1 | ? | -7.6 | ? | 0.6
O=C(c1cc(-c2ccncc2)nc2ccccc12)N1CCOCC1 | 9.9% | · | 7.6% | ·
COc1cc(O)ccc1C(=O)CCc1ccc(O)cc1 | ? | 16.1 | ? | 11.9*
COc1ccc(C(=O)N2CCN(c3nc4cc(C)ccc4cc3C#N)CC2)c(OC)c1 | 2.08µM* | 6.5 | -2.5% | -2.7
COC(=O)C1=C(C)N(Cc2ccccc2)C(=NCC2CC2)N[C@H]1c1ccccc1 | 9.28µM*! | -5.9 | 23.9% | -2.6
CN(C)c1ccc(Nc2cc(Cl)ncn2)cc1 | -32.3% | · | ? | 41.7*
Cc1nc2cc(NC(=O)NCc3ccco3)ccc2o1 | 40.7% | 48.6* | · | 17.2*
SMILES | Pf growth 48h | Shiga inhibitor | Pf growth 96h | CHX counter
COC(=O)c1ccc(C(=O)NC2CCCc3c2cnn3-c2ccc(C)c(C)c2)cc1 (stereo not drawn) | -4.6% | 2.2 | ? | 2.7
CCO[C@H]1OC(C(=O)N2CCN(C)CC2)=C[C@@H](c2ccc(Br)cc2)[C@@H]1CCCO | -8.4% | -3.9 | 8.4% | -2.1
COc1ccccc1N1CCN(/N=C/C=C\c2ccco2)CC1 | 198.0% | 53.3* | 281.4% | 41.3*
c1ccc(C2=NNC(c3ccco3)=Nc3ccccc32)cc1 | ? | 23.3 | 29.6% | 17.1*
Cc1ccc2c(Cl)cc(Cl)c(OCC(=O)Nc3cc(S(=O)(=O)N(C)C)ccc3C)c2n1 | ? | 1.6 | 11.7µM* | -1.5
CCOc1ccc(S(=O)(=O)Nc2ccc3c(c2)OCO3)cc1 | 20.3% | 12.4 | 44.2% | -7.3
COc1ccccc1CCNC(=O)CC1C(=O)NCCN1CCCc1ccccc1 (stereo not drawn) | ? | -5.7 | 9.1% | -2.7
CN(Cc1nc(CCc2ccccc2)no1)Cc1cccs1 | -4.1% | 25.2 | ? | 15.7*
COc1cc(SC)ccc1C(=O)Nc1ccncc1 | -11.9% | 49.9 | -17.2% | 33.1*
Cc1cc(C(=O)NCCN2C(=O)S/C(=C\c3cccs3)C2=O)ccc1[N+](=O)[O-] | 17.7% | 4.3 | 10.3% | 4.2
CC(C)C(NS(=O)(=O)c1ccc2c(c1)OCCCO2)C(=O)O (stereo not drawn) | -8.7% | -8.3 | 34.4% | 6.6
CCC(C)NC(=O)CCn1c(=O)c2cccn2c2ccc(F)cc21 (stereo not drawn) | -3.8% | -2.1 | 27.2% | -2.4
CCCCCCN(C(=O)CCCCCN1C(=O)NC(c2ccc(Cl)cc2)C(C(=O)OCc2ccccc2)=C1C)C(C(=O)NCCCC)c1ccc(OCC(=O)OC)c(C(=O)OC)c1 (stereo not drawn) | 7.38µM* | -16.9 | ? | -0.8
CC(C)OCCCNC(=O)C1CC(=O)N(CCc2ccccc2)C1 (stereo not drawn) | 2.8% | 3.3 | -21.3% | 3.3
O=C1NCCCC1C(=O)N1CCN(C(=O)C2CCCNC2=O)CC1 (stereo not drawn) | 11.7µM* | -10.4 | -22.0% | 4.0
Nc1nnn(CC(=O)N/N=C/C=C/c2ccccc2)n1 | 5.0% | 58.3* | 20.9% | 21.4*
COc1ccc(CCN2CC(C(=O)NCCCn3nc(C)cc3C)CCC2=O)cc1 (stereo not drawn) | 28.6% | -6.0 | 29.4% | 7.6
Cc1csc(NC(=O)C2CC(=O)N(c3ccc(C)c(C)c3)C2)n1 (stereo not drawn) | 10.9% | 3.2 | 0.0% | 0.6
COc1ccccc1NC(=O)N1CCC(c2nc3ccccc3o2)CC1 | 12.0% | -14.7 | 23.3µM* | -1.0
Cc1ccc2cc(C#N)c(N3CCCN(C(=O)C4CCCO4)CC3)nc2c1 (stereo not drawn) | 2.94µM* | 0.1 | ? | -2.6
C=CCn1c(CCNC(=O)c2ccccc2F)nnc1SCC(=O)Nc1nc2ccccc2s1 | · | -19.7 | 11.7µM* | 11.3
CCCNS(=O)(=O)c1ccc(OCC(=O)Nc2ccc3c(c2)OCCO3)c(C)c1 | 5.0% | · | ? | ·
N#Cc1ccccc1S(=O)(=O)N1CCN(c2cnccn2)CC1 | 0.0% | -19.2 | -19.6% | -7.3
CCCCOc1ccc(C(=O)Nc2ccc(N3CCN(C)CC3)cc2)cc1 | ? | -13.6 | -0.2% | -2.4
CC(=O)Nc1cccc(N(C)C)c1 | 1.6% | 7.5 | 390.4% | -0.8
SMILES | Pf growth 48h | Shiga inhibitor | Pf growth 96h | CHX counter
COc1ccccc1C(c1nnnn1C(C)(C)C)N1CCCc2ccccc21 (stereo not drawn) | ? | -12.4 | ? | -6.9
CCC/C(=N\NC(=O)CNC(=O)/C=C/c1ccco1)c1ccccc1 | 9.7% | -112.4 | 36.9% | 12.7*
COc1ccccc1CNC(=O)Cn1cccc1C(=O)c1ccccc1C | 4.2% | 46.0* | 68.5% | 43.2*
CCCCCN(C(=O)CCC(=O)OCc1cc(C)ccc1C)c1c(N)n(CCCC)c(=O)[nH]c1=O | 11.2% | · | ? | ·
CC(C)CC(=O)Nc1ccc(-c2nc3ccccc3c(=O)[nH]2)cc1 | 234.9% | 73.3* | 352.0% | 31.8*
O=S(=O)(NC1CCCCC1N1CCN(c2ccc(F)cc2)CC1)c1ccccc1 (stereo not drawn) | ? | -5.7 | -19.5% | -2.5
CC1=CS(=O)(=O)CC1SC(=S)N(C)C1CCS(=O)(=O)C1 (stereo not drawn) | 9.3% | -5.7 | 70.2% | -2.6
O=S1(=O)N=C(N2CCOCC2)c2ccccc21 | 13.9% | 28.6 | ? | 1.6
CCc1cccc(C)c1NC(=O)COC(=O)c1cc([N+](=O)[O-])ccc1N1CCOCC1 | ? | · | 36.3% | ·
